Measurements taken from PubChem BioAssay AID1159580 (chemical genetic matrix, 2015).
Screen size: about 5,500 compounds; about 2,000 (36%) were called active. Another 18% or so got no clear call; they are omitted. No stated cut-off is given here; in the data, active means normalized growth mostly below about 0.91 (no sharp cut-off); inconclusive means no clear call, values can overlap the other calls; inactive means mostly above about 0.92. This is one part of the list.

Experiment: chemical genetic growth profiling, strain panel (AID 1159580);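 further: tested at 20 µM; growth read once vehicle control cultures reached saturation at 30 °C; 1 = growth at the plate median or of vehicle wells; lower values mean less growth of the strain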
Settings: S. cerevisiae deletion strains, growth OD

Measured: normalized growth

COc1ccc2c(c1OC)C(=O)O[C@@H]2[C@H]1c2c(cc3c(c2OC)OCO3)CCN1C
inactive: locus YAL040C, strain CLN3, hits give low values 0.984 | locus YCL061C, strain MRC1 (second series), hits give low values 1 | locus YDR150W, strain NUM1, hits give low values 1 | locus YDR363W, strain ESC2, hits give low values 0.998 | locus YER002W, strain NOP16, hits give low values 0.985 | locus YGR229C, strain SMI1, hits give low values 0.998 | locus YJR075W, strain HOC1, hits give low values 1 | locus YMR307W, strain GAS1, hits give low values 0.991 | locus YNL153C, strain GIM3, hits give low values 1.01 | locus YNL175C, strain NOP13, hits give low values 1 | locus YNL197C, strain WHI3, hits give low values 1.01 | locus YNL224C, strain SQS1, hits give low values 1 | locus YNL322C, strain KRE1, hits give low values 0.994 | locus YOR083W, strain WHI5 (second series), hits give low values 1.01 | locus YPL055C, strain LGE1, hits give low values 0.99
